# Data taken from PubChem BioAssay AID504329 (Southern Research Specialized Biocontainment Screening …, 2011).
# In all, about 340,000 compounds went through this assay and about 1,000 (0.29%) were called active. A selection follows. Results with a measured potency or affinity are listed apart. Values without a mark were called inactive. No stated cut-off is given here; in the data, inconclusive means inhibition above about 27% without an active follow-up result; inactive means below that.
# Experiment: H1N1 influenza NS1A inhibitors, functional cell based assay (AID 504329)
# Conditions: percent inhibition, at 12.5 µM, active compounds read high
row,Structure (SMILES),inhibition
1,CC1(C)Oc2ccc(NC(=O)c3ccco3)cc2O1,-10.6%
2,CC1N(C)c2cc(NC(=O)c3ccco3)c(P(=O)(Nc3ccc([N+](=O)[O-])cc3)N3CCOCC3)cc2C1(C)C (stereo unspecified),10.5%
3,Cc1ccc(C2(C)NC(=O)N(CC(=O)N3CCN(C(=O)c4cccs4)CC3)C2=O)cc1 (stereo unspecified),-14.4%
4,Nc1oc2ccccc2c1C(=O)Cc1ccccc1O[C@@H]1O[C@H](CO)[C@@H](O)[C@H](O)[C@H]1O,-10.9%
5,COc1ccc(NC(=O)CSc2nnc(C)c(=O)n2N)cc1,3.72%
6,COc1cccc(NC(=O)CSc2nc(C)cs2)c1,-1.99%
7,COC(=O)c1ccc(NC(=O)CSc2nn3c(=O)c(C)nnc3s2)cc1,8.48%
8,COc1cccc(NC(=O)CSc2nnc(C)s2)c1,-8.01%
9,CC(C)Oc1ccc(-c2cc(=O)[nH]c(=O)[nH]2)cc1,2.31%
10,Cc1c(C(=O)OCC(=O)Nc2cccc(S(N)(=O)=O)c2)oc2c1ccc1ccccc12,-6.11%
11,Cc1cc(=O)n2c3ccccc3n(CC(O)CN3CCC(C)CC3)c2c1C#N (stereo unspecified),-2.23%
12,O=C(c1cccc(Cl)c1)N1CCN(C2CCCCCC2)CC1,-6.08%
13,O=C(Nc1nccs1)c1ccc(COc2ccccc2)o1,-27.9%
14,COc1ccc(-c2nc(N)n(C(=O)Cc3ccccc3)n2)cc1,0.25%
15,Cc1ccc(O)c(N=Nc2nccs2)c1,26.6%
16,Oc1ccc(Cl)cc1/C=N/c1nccs1,-1.76%
17,O=C(OCC(=O)N1CCN(c2ccccc2)CC1)c1ccc2ncsc2c1,3.79%
18,CC(C)(CO)NS(=O)(=O)c1ccc2c(c1)C(=O)c1cc(S(=O)(=O)NC(C)(C)CO)ccc1-2,-3.45%
19,COc1ccc(C(=O)NC2CCc3ccccc32)cc1OC1CCN(C(C)=O)CC1 (stereo unspecified),-1.94%
20,CS(=O)(=O)N1CCc2cc(S(=O)(=O)NCCNS(=O)(=O)c3ccc4c(c3)CCN4S(C)(=O)=O)ccc21,-9.03%
21,Fc1cccc(CN2CCSCC2)c1,-2.65%
22,O=C(NCC(c1ccco1)N1CCc2ccccc21)C(=O)Nc1ccc(F)cc1F (stereo unspecified),-6.42%
23,Oc1ccc(/C=N/Nc2cccc(Cl)n2)c(O)c1,10.3%
24,CCN(CC)S(=O)(=O)c1ccc(N/N=C/c2ccc(O)cc2)nc1,7.84%

row,Structure (SMILES),inhibition
1,O=[N+]([O-])c1ccccc1/C=N/Nc1nccnc1Cl,1.6%
2,Oc1cccc(C=NNc2ccccn2)c1,-19.8%
3,Cc1nc2ccccc2nc1N/N=C/c1ccc(O)cc1,13.5%
4,Clc1nccnc1N/N=C/c1ccc(Br)cc1,-20.8%
5,CCN(CC)S(=O)(=O)c1ccc(N/N=C/c2cc(OC)ccc2O)nc1,5.6%
6,Cc1cc(N/N=C/c2ccc(O)cc2O)c2ccccc2n1,0.21%
7,CC(C)(NO)/C(=N/O)c1cccs1,3.4%
8,CC(C(=O)N1CCc2ccccc21)N1CCN(c2cccc(C(F)(F)F)c2)CC1 (stereo unspecified),-0.63%
9,CCOC(=O)CSC1=N/C(=C\c2ccc(OC)c(OC)c2)C(=O)N1C,2.72%
10,COc1ccc(-c2ccc3nnc(SCC(=O)N4CCCC4)n3n2)cc1,-5.09%
11,O=C(Nc1nccs1)c1cccnc1Cl,-9.22%
12,CCc1nnc(NCn2nc(C)cc2C)s1,6.15%
13,C=CCc1c(C)nc(C)nc1N/N=C/c1ccc(F)cc1,-0.47%
14,Oc1ccc(/C=N/Nc2nccnc2Cl)cc1,5.54%
15,C=CCc1c(C)nc(C)nc1N/N=C/c1ccccc1,-4.1%
16,Oc1ccc(/C=N/Nc2ccnc3cc(Cl)ccc23)c(O)c1,-16%
17,Cc1c(OCC(F)(F)F)ccnc1CSc1nc2ccccc2[nH]1,-9.09%
18,CCOc1ccc(OCCC(=O)N(CCCOC)c2c(N)n(Cc3ccccc3)c(=O)[nH]c2=O)cc1,-2.75%
19,O=C1NC(=O)c2cc3ccccc3cc21,-8.8%
20,O=C(Cn1ccccc1=O)NCc1ccc(F)cc1,-15.8%
21,COc1ccc(C2=C(Nc3ccccc3)c3ccccc3C2=O)cc1,-2.55%
22,O=C1C(Cl)=C(Nc2ccc(O)cc2)C(=O)c2ccccc21,13.6%
23,CCOc1ccc(NC2=CC(=O)C(=O)c3ccccc32)cc1,-7.73%
24,COc1ccc(NC2=C(c3ccc(OC)cc3)C(=O)c3ccccc32)cc1,5.77%

row,Structure (SMILES),inhibition
1,COC1=C(Nc2ccccc2)C(=O)C(OC)=C(Nc2ccccc2)C1=O,8.96%
2,COc1ccc(NC2=C(NCCO)C(=O)c3ccccc3C2=O)cc1,23.4%
3,Cc1cccc(NC2=C(NCCO)C(=O)c3ccccc3C2=O)c1,26.8%
4,NC1=C(Br)C(=O)c2ccccc2C1=O,1.89%
5,CSCCC(=O)NC1CCCN(CCc2ccccc2)C1 (stereo unspecified),-10.8%
6,O=C(NC1=NCCS1)c1cc(-c2cccs2)nc2ccccc12,1.99%
7,Clc1cccc(CN2CCCCCCC2)c1Cl,-8.07%
8,COc1cc(C2NC(=O)NC(C)=C2C(=O)OC2CCC(C)CC2)ccc1O (stereo unspecified),-1.48%
9,CCC(=O)Nc1nc(-c2ccccc2)nc(SC)c1C(C)=O,5.59%
10,O=C(NCCCN1CCCC1=O)C(=O)NCC1OCCCN1S(=O)(=O)c1cc(F)ccc1F (stereo unspecified),-6.67%
11,Cc1ccc(C(=O)N2CCN(c3ccc(NC(=O)c4cccnc4Cl)cc3)CC2)cc1,0.28%
12,CCN(CC)c1ccc(NC2=C(Cl)C(=O)c3ccccc3C2=O)cc1,27.5%
13,CC(=O)c1ccc(NC2=C(N3CCOCC3)C(=O)c3ccccc3C2=O)cc1,3.86%
14,O=C1C(Cl)=C(Nc2ccccc2)C(=O)c2ccccc21,-3.5%
15,COc1ccc(NC2=C(NC(C)=O)C(=O)c3ccccc3C2=O)cc1,0.92%
16,COc1ccc(C2=C(Nc3ccc(C)cc3)c3ccccc3C2=O)cc1,-3.38%
17,COC1=C(Nc2ccc(OC)cc2)C(=O)C(OC)=C(Nc2ccc(OC)cc2)C1=O,0.15%
18,Cc1ccc(NC2=C(N3CCCCC3)C(=O)c3ccccc3C2=O)cc1,28.7%
19,Cc1ccc(NC2=C(Cl)C(=O)c3ccccc3C2=O)cc1,2.23%
20,CC(C)CC(OC(=O)c1cccs1)C(=O)NCC1CCCO1 (stereo unspecified),11.2%
21,COc1ccccc1N1CCN(C(=O)c2ccc(S(=O)(=O)N3CCCC3)cc2)CC1,4.29%
22,COc1ccc(NC(=O)COC(=O)CCc2ccc(S(=O)(=O)N3CCOCC3)cc2)cc1Cl,-1.5%
23,CCOC(=O)c1sc2nc(N3CCOCC3)c3c(c2c1N)CCC3,8.09%
24,Cc1ccc(CNC(=O)Cn2nnc3ccccc3c2=O)cc1,-3.7%

row,Structure (SMILES),inhibition
1,COC(=O)c1ccc(NC(=S)NC2CC(C)(C)NC(C)(C)C2)cc1,-11.7%
2,CCOC(=O)C1(CCCc2ccccc2)CCN(C(=O)c2cnn(CC)c2)CC1,0.777%
3,O=C(NC(=S)Nc1ccc(F)c([N+](=O)[O-])c1)c1ccccc1F,6.76%
4,COc1cc(/C=C/C(=O)OCC(=O)NCCN2C(=O)CSC2=O)ccc1OCC#N,1.99%
5,CC(C)CN(C(=O)CCC(=O)OCc1ccc(Cl)cc1Cl)c1c(N)n(CC(C)C)c(=O)[nH]c1=O,-1.56%
6,CCN(Cc1ccccc1)c1ccc(/C=N/NS(=O)(=O)c2ccc(C)c([N+](=O)[O-])c2)cc1,-1.19%
7,CCN(CC)c1ccc(N=Nc2nn(C)c(C)c2[N+](=O)[O-])cc1,9.15%
8,Cn1c2c(c(=O)n(C)c1=O)C(c1ccc(F)cc1)C(C#N)=C(N)O2 (stereo unspecified),-0.36%
9,Cc1cccc(/C=N/NC(=O)c2ccc(NC(=O)c3ccccc3C)cc2)n1,-6.91%
10,CCNC(=O)C(=O)N1CCC2(CC1)OCCN2S(=O)(=O)c1ccc(C)cc1,5.17%
11,CCC(=O)/C=C1\Sc2ccc(OC)cc2N1CCO,7.02%
12,CCC(/C=C1\Sc2ccc(OC)cc2N1CC)=C\c1sc2ccc(OC)cc2[n+]1CCCS(=O)(=O)[O-],-0.43%
13,O=C(COC(=O)/C=C/c1ccccc1[N+](=O)[O-])NC1CC1,0.04%
14,CCN(CC)Cc1ccccn1,0.25%
15,OCCN(Cc1ccccc1)Cc1ncccc1O,-15.6%
16,CCn1c(SCC(=O)NC(C)c2ccccc2)nc2ccccc21 (stereo unspecified),6.4%
17,COc1ccc(C(C)(C)C)cc1NC(=O)COC(=O)CSCc1c(C)noc1C,12.6%
18,COC(=O)C1=C(C(=O)OC)SC(=C2C(=S)C(C)(C)N(C(=O)C(C)C)c3ccccc32)S1,26.5%
19,COC(=O)C1=C(C(=O)OC)SC(=C2C(=S)C(C)(C)N(C(=O)CC(C)C)c3ccccc32)S1,18.9%
20,CC(=O)C1=C(C)N(Cc2ccccc2)C(=O)N[C@H]1c1cccc(F)c1,-6.27%
21,CC(C)=C(NC(=O)c1ccccc1)C(=O)Nc1ccc(C(=O)O)cc1,-12.3%
22,O=C1C=C(O)c2cccc(O)c2C1=O,3.19%
23,O=C1C(=O)c2c(ccc3ccccc23)-c2ccccc21,0.1%
24,CC(=O)c1ccc(S(=O)(=O)N(CCCO)Cc2cc3cc4c(cc3[nH]c2=O)OCCO4)cc1,-6.83%
